# The full ranking holds about 1,600 compounds; the median of “plate-normalized OD600 growth (mean of duplicates)” is about 0.31, and the lowest 2% start at about 0.23. The sample holds the lowest values, similar compounds and a random draw of the others, so the mix is not that of the screen.
# Test system: Escherichia coli BW25113
# Experiment: plate-normalized OD600 growth (mean of duplicates) (OD600 (normalized)); higher = more growth (less inhibition)
# Details: 10 µM
# Description: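 E. coli BW25113 in LB (100 µl, 96-well, no shaking) was exposed to 10 µM of each compound (here the ChemBridge subset of a ~30,000-member library) and grown at 37°C for 24 h or 15°C for 48 h, in duplicate. Growth was read as OD600 and the duplicate ODs were normalized across screening plates to correct plate-to-plate variation.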
Structure (SMILES),"plate-normalized OD600 growth (temperature: 15°C, 48 h)","plate-normalized OD600 growth (temperature: 37°C, 24 h)"
Cc1ccsc1CN1CCN(c2ccc([N+](=O)[O-])cc2)CC1,0.256,0.634
O=C(NC1C[C@@H]1c1ccccc1)[C@@H]1CC1c1ccccc1 (stereo partly drawn),0.272,0.63
COc1cc(C)c(N)cc1C(C)C,0.226,0.6
N#C/C(=C\c1ccc(Br)o1)c1nc(-c2ccccc2)cs1,0.246,0.6
CC(C)(C)C(=O)ON1C(=O)c2ccccc2C1=O,0.25,0.616
CC(C)CS(=O)(=O)c1cccs1,0.253,0.616
COCc1cc(C)nc(NN)c1C#N,0.258,0.622
Clc1ccc(-c2csc(Nc3ccc4c(c3)OCO4)n2)cc1,0.24,0.61
O=C(Nc1ccc(Br)cc1)c1cccnc1,0.244,0.633
CN1CCCN(Cc2ccc([N+](=O)[O-])o2)CC1,0.258,0.607
CCCCOC(=O)Nc1nnc(CCc2ccccc2)s1,0.265,0.623
Cc1cc(=O)[nH]c(SCC(=O)Nc2ccc(Br)cc2)c1C#N,0.214,0.594
CCc1ccc(-c2csc(Nc3cccc(OC)c3)n2)cc1,0.222,0.604
c1cc2cn[nH]c2cc1NC1CCCCCC1,0.233,0.604
c1ccc(CCCN2CCOCC2)cc1,0.251,0.615
CCN(CC)CCN(C)Cc1cccc([N+](=O)[O-])c1,0.245,0.601
Cn1c(C=O)nc2cc([N+](=O)[O-])ccc21,0.241,0.625

Structure (SMILES),"plate-normalized OD600 growth (temperature: 15°C, 48 h)","plate-normalized OD600 growth (temperature: 37°C, 24 h)"
CC(=O)c1c(C)[nH]n(-c2ccccc2)c1=O,0.252,0.618
Cc1ccc(N2C(=O)CC(N3CCN(c4ccc([N+](=O)[O-])cc4)CC3)C2=O)c(C)c1 (stereo not drawn),0.218,0.612
N#Cc1c(N)nc2c(c1-c1ccco1)CCCCCC2,0.249,0.615
COc1cccc(NC(=O)c2cccc(I)c2)c1,0.244,0.596
O=C1CCCc2occ(-c3ccc([N+](=O)[O-])cc3)c21,0.253,0.634
CC1(C)CC(=O)C2=C(C1)Nc1ccccc1NC2c1cc2c(cc1[N+](=O)[O-])OCO2 (stereo not drawn),0.225,0.606
COc1cc2c(cc1NC(=O)C(Cl)Cl)oc1ccccc12,0.232,0.619
Fc1ccc(CN2CCN(c3ccccn3)CC2)c(F)c1,0.244,0.601
CN1CCCN(Cc2cc(F)ccc2F)CC1,0.273,0.623
CCC(CO)NC1=C([N+](=O)[O-])C(=O)CC(C)(C)C1 (stereo not drawn),0.282,0.666
COc1ccc2nc3c(nc2c1)C(=O)c1ccccc1-3,0.234,0.611
C=CCSc1nc(N)c(C#N)c(CC)c1C#N,0.239,0.605
CC1CCCC(C)N1C(=O)Cc1ccccc1 (stereo not drawn),0.233,0.611
O=[N+]([O-])c1ccccc1CNC1C2CC3CC(C2)CC1C3 (stereo not drawn),0.238,0.612
[O-][n+]1onc2c(-c3ccccc3)nnc(-c3ccccc3)c21,0.254,0.616
O=C1CC(N2CCOCC2)C(=O)N1c1ccc(I)cc1 (stereo not drawn),0.257,0.645
CCCCOc1ccc(CN2CCC(O)CC2)cc1,0.272,0.664
